{"source": "PubChem BioAssay AID1063", "about": "(University of Pittsburgh Molecular Library Screening Center, 2008)", "note": "Screen size: about 200,000 compounds; about 18,000 (9%) were called active. No stated cut-off is given here; in the data, active means inhibition above about 50%; inactive means the rest. This excerpt belongs to a sample that is enriched for actives.", "data": [{"test": "antileishmanial activity against promastigotes – primary screen (AID 1063);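 further: promastigotes grown with compound for 44 hours at 28 °C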", "settings": "Leishmania major promastigotes, resazurin fluorescence viability; at 10 µM; active compounds read high", "values": [{"smiles": "CC(=O)c1ccc(NC(=S)NC(=O)CC(C)C)cc1", "inhibition": "-4.65% (inactive)"}, {"smiles": "Cn1cnc([N+](=O)[O-])c1Nc1ccccc1O", "inhibition": "-4.52% (inactive)"}, {"smiles": "CCOc1cc(CNn2c(C)nnc2SCC(=O)NC(C)(C)C)ccc1OCC(=O)NC(C)(C)C", "inhibition": "0.56% (inactive)"}, {"smiles": "C/C(=N\\NC(=S)NC(C)C)c1ccc(C(C)(C)C)cc1", "inhibition": "15% (inactive)"}, {"smiles": "COCCCNC(NC(=O)c1ccc(OC)cc1)C(Cl)(Cl)Cl", "note": "(stereo not given)", "inhibition": "-5.56% (inactive)"}, {"smiles": "COc1ccc(C2CC(c3ccccc3)=NN2C(=O)CSc2nccc(=O)[nH]2)cc1", "note": "(stereo not given)", "inhibition": "-0.2% (inactive)"}, {"smiles": "O=C(/C=C/c1ccccc1)N/C(=C/c1ccccc1)C(=O)Nc1ccccc1O", "inhibition": "5.36% (inactive)"}, {"smiles": "CCOC(=O)C1(CCOC)CCN(Cc2ccc(C(=O)OC)cc2)CC1", "inhibition": "81.1% (active)"}, {"smiles": "COc1ccc(C2NC(=S)NC3=C2CCc2ccccc23)cc1OC", "note": "(stereo not given)", "inhibition": "57.7% (active)"}, {"smiles": "CSc1cccc(NC(=S)N(Cc2ccccc2)Cc2ccccn2)c1", "inhibition": "17.4% (inactive)"}, {"smiles": "COc1ccc(/C=C(\\C#N)C(=O)ONC2=NCCCCC2)cc1", "inhibition": "-4.23% (inactive)"}, {"smiles": "CC1CCC(NC(=O)C2c3ccccc3C(=O)N2Cc2ccc3c(c2)OCO3)CC1", "note": "(stereo not given)", "inhibition": "14.7% (inactive)"}, {"smiles": "CN(CC#CCC(c1ccccc1)c1ccccc1)C(C)(C)C", "inhibition": "100% (active)"}, {"smiles": "O=C1NC2(CCCCCC2)C(=O)N1CCS(=O)(=O)Oc1ccccc1", "inhibition": "-10.5% (inactive)"}, {"smiles": "CCN(Cc1ccccc1)S(=O)(=O)c1cc(C(=O)O)ccc1OC", "inhibition": "-8.56% (inactive)"}, {"smiles": "CC(=O)Nc1cccc(OCC(=O)/C=C2\\N(C)c3ccccc3C2(C)C)c1", "inhibition": "48.1% (inactive)"}, {"smiles": "COc1ccc(CCN(C)CCN2C(=O)c3ccccc3C2=O)cc1OC", "inhibition": "-2.69% (inactive)"}, {"smiles": "COc1cc2c(cc1OC)C(c1ccc(C)o1)CC(=O)N2", "note": "(stereo not given)", "inhibition": "-5.73% (inactive)"}, {"smiles": "COc1ccccc1OCCNc1cc(N2CCOCC2)ccc1[N+](=O)[O-]", "inhibition": "2.32% (inactive)"}, {"smiles": "CCC(O)C1CCN(Cc2cn(-c3ccc(OC)cc3)nc2-c2cccc(F)c2)CC1", "note": "(stereo not given)", "inhibition": "30.3% (inactive)"}, {"smiles": "O=C(CN1CCN(c2ccc(Cl)cc2)CC1)NCc1cccs1", "inhibition": "-4.73% (inactive)"}, {"smiles": "Cc1cc(C)n(-c2ccc(C(=O)O)cc2[N+](=O)[O-])n1", "inhibition": "-1.85% (inactive)"}, {"smiles": "COc1ccc(CN(C)Cc2nc3cc(OC)c(OC)cc3c(=O)[nH]2)c(OC)c1", "inhibition": "1.39% (inactive)"}, {"smiles": "COc1ccc(S(=O)(=O)Nc2ccc(O)c(Sc3nc4ccccc4s3)c2)cc1", "inhibition": "2.71% (inactive)"}, {"smiles": "CCOC(=O)c1ccc(NC(=O)C2CC(=O)Nc3nc4ccccc4n32)cc1", "note": "(stereo not given)", "inhibition": "-4.72% (inactive)"}, {"smiles": "COc1cc([N+](=O)[O-])ccc1NC(=S)N1CCN(c2ccccn2)CC1", "inhibition": "-4.39% (inactive)"}, {"smiles": "COC(=O)C1=C(C(=O)OC)C(c2cc([N+](=O)[O-])ccc2O)c2sc(=O)[nH]c2S1", "note": "(stereo not given)", "inhibition": "-11.4% (inactive)"}, {"smiles": "CCCNC(=O)c1ccc(Cl)c(Cl)c1", "inhibition": "-4.03% (inactive)"}, {"smiles": "COc1ccc(/C=N/NC(=O)C(C)N(c2ccc(OC)cc2)S(C)(=O)=O)cc1", "note": "(stereo not given)", "inhibition": "4.55% (inactive)"}, {"smiles": "CCOC(=O)C1=C(CC)OC(N)=C(C#N)C1c1ccc(F)cc1F", "note": "(stereo not given)", "inhibition": "11.4% (inactive)"}, {"smiles": "O=C(Nc1ccccc1C(=O)N1CCCCCC1)c1ccccc1Cl", "inhibition": "4.51% (inactive)"}, {"smiles": "CC(=O)Nc1ccc(Nc2c3ccccc3nc3ccccc23)cc1", "inhibition": "101% (active)"}, {"smiles": "C=CCOc1c(CNn2cn[nH]c2=S)cccc1OC", "inhibition": "25.5% (inactive)"}, {"smiles": "Cc1cccc(N=C2NC(=O)/C(=C/c3cn(C)c4ccccc34)S2)c1", "inhibition": "10.8% (inactive)"}, {"smiles": "C[C@H](NC(=O)c1ccccc1Cl)C(=O)OCCOc1cccc(Cl)c1", "inhibition": "-6.25% (inactive)"}, {"smiles": "CCCCC(=O)Nc1nc(C)c(-c2csc(Nc3ccc(Cl)cc3)n2)s1", "inhibition": "27% (inactive)"}, {"smiles": "COc1ccc(-c2nn(-c3ccccc3)cc2/C=C\\C(=O)Nc2ccc(C(=O)O)cc2)cc1", "inhibition": "-5.87% (inactive)"}, {"smiles": "COc1ccc(-c2nnc(SC(C)C#N)o2)cc1", "note": "(stereo not given)", "inhibition": "-3.1% (inactive)"}, {"smiles": "Cn1ncc2c(NNC(=O)Cc3cccc4ccccc34)ncnc21", "inhibition": "61.6% (active)"}, {"smiles": "Cc1ccc(-n2c(C)cc(/C=N\\NC(=O)CC(=O)NC(C)C)c2C)cc1", "inhibition": "-3.17% (inactive)"}, {"smiles": "Cc1nnc(SC(C(=O)Nc2cc(Cl)cc(Cl)c2)c2ccccc2)[nH]c1=O", "note": "(stereo not given)", "inhibition": "-10.6% (inactive)"}, {"smiles": "CCN(CC(=O)NC(=O)NCc1ccccc1)Cc1nc2ccccc2c(=O)[nH]1", "inhibition": "-3.9% (inactive)"}, {"smiles": "Cc1ccc(C2=Nc3c(ccc4ccccc34)C(c3ccncc3)=NN2)cc1", "inhibition": "60% (active)"}, {"smiles": "O=C(NCCc1ccccc1)/C(=C\\c1ccc([N+](=O)[O-])cc1)NC(=O)c1ccccc1", "inhibition": "-2.32% (inactive)"}, {"smiles": "CCN1CCN(c2cc3nc(C)n(Cc4ccccc4)c(=O)c3cc2NC(=O)c2ccccc2F)CC1", "inhibition": "98.3% (active)"}, {"smiles": "Cc1cnc(C(=O)N2CCCC(C(=O)c3ccc(C(F)(F)F)cc3)C2)cn1", "note": "(stereo not given)", "inhibition": "3.62% (inactive)"}, {"smiles": "COc1cc(OC)cc(-c2nc(=S)n3ccsc3n2)c1", "inhibition": "-3.3% (inactive)"}, {"smiles": "O=C(CNC(=O)COc1ccccc1)NCCc1ccccn1", "inhibition": "-2.06% (inactive)"}, {"smiles": "COc1ccc(/C=N/Nc2nc3ccccc3c(=O)[nH]2)cc1", "inhibition": "36.7% (inactive)"}, {"smiles": "CCC(C(=O)OCCN(CC)CC)c1ccccc1", "note": "(stereo not given)", "inhibition": "-7.09% (inactive)"}, {"smiles": "Cc1cc(C(=O)Cn2cnc3cc([N+](=O)[O-])ccc3c2=O)c(C)n1CC1CCCO1", "note": "(stereo not given)", "inhibition": "-3.96% (inactive)"}, {"smiles": "CN(C)CCCCCN(C)Cc1cc2ccccc2o1", "inhibition": "11.6% (inactive)"}, {"smiles": "CCOC(=O)N1CCN(CCC(=O)Nc2cc(OC)ccc2OC)CC1", "inhibition": "-3.46% (inactive)"}, {"smiles": "CCCCNC(=O)CCn1c(=O)c2ccccc2n(Cc2cc(C)ccc2C)c1=O", "inhibition": "58% (active)"}, {"smiles": "CCOC(=O)N1CCN(Cc2nc(Cc3cccc(C(F)(F)F)c3)no2)CC1", "inhibition": "4.8% (inactive)"}, {"smiles": "COc1ccc(CCNc2nc(-c3cccc(NC(C)=O)c3)cs2)cc1OC", "inhibition": "3.47% (inactive)"}, {"smiles": "Cc1cc(C)c2[nH]c(=O)c(CN(Cc3ccccc3)C(=S)NCCCN(C)C)cc2c1", "inhibition": "100% (active)"}, {"smiles": "O=C(O)c1ccccc1-c1ccccc1C(=O)NCc1cccnc1", "inhibition": "-6.64% (inactive)"}, {"smiles": "O=C(c1ccc(F)cc1)N1CCC(n2nnc3ccccc32)CC1", "inhibition": "1.08% (inactive)"}, {"smiles": "O=C(/C=C/c1ccc([N+](=O)[O-])cc1)NCCSCc1ccco1", "inhibition": "62.9% (active)"}]}]}
